Potency and affinity values are given separately.

For one assay, the target named is Protein translocase subunit SecA (Escherichia coli (strain K12)) (UniProt P10408). Briefly: Assay to Identify E. coli SecA ATPase Inhibitors. The assay is classed as functional. Set-up: scale not given: direction of the effect not stated beside the values. The settings on record: 30 µM.
Protein translocase subunit SecA (Escherichia coli (strain K12)), sequence (P10408 whole entry): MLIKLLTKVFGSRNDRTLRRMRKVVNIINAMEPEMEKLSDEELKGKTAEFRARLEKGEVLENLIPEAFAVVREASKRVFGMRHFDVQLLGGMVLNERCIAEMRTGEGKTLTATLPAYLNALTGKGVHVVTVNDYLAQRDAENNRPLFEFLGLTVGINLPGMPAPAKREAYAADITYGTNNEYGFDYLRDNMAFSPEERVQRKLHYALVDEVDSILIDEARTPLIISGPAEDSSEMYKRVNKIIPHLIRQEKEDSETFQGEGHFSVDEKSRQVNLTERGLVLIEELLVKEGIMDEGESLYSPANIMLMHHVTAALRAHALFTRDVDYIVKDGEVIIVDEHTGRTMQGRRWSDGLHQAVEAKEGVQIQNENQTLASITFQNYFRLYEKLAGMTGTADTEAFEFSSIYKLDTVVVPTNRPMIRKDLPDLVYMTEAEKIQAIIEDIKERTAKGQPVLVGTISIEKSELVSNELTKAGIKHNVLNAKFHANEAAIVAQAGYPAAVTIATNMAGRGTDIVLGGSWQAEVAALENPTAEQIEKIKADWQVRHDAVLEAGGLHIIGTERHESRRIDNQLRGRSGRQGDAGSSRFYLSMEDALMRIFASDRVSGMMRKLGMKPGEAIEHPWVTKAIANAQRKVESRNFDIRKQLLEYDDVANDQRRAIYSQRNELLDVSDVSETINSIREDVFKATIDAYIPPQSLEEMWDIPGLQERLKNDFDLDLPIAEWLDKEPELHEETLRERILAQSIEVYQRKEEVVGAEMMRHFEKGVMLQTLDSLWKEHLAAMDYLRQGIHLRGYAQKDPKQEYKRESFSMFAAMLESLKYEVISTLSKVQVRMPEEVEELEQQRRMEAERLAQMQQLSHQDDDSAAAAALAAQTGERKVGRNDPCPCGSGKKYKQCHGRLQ
Regarding `Cc1ccccc1CNC(=O)CN1CCN(Cc2nccn2C)CC1`, the Percent Effect was -1.84%.

`CCC(=O)N1CCC2(CC1)c1nc[nH]c1CCN2S(C)(=O)=O`: the Percent Effect is -5.57%.

Consider `Cc1cc(C)n(-c2cncc(NCCNC(=O)CC3CCCC3)n2)n1`, for which the Percent Effect is -5.92%.

For the molecule `Cn1ccnc1CNC(=O)N(CCCO)C1CCCc2ccccc21` (stereo not given), the Percent Effect is -2.21%.

On to `Cc1cccc(CCC(=O)N2CCOCC2c2c(C)n[nH]c2C)c1` (stereo not given), for which the Percent Effect is -3.35%.

Take `COc1ccc(CC(=O)N2CCCCC2Cn2cccn2)cc1OC` (stereo not given): the Percent Effect is -5.85%.

For the molecule `O=C(c1ccc[nH]1)N1CCC2(CC1)C(=O)Nc1ccccc12`, the Percent Effect is -3.56%.

In the case of `Cc1ccc(CN2CCCC3(COCCN(Cc4c[nH]nn4)C3)C2)o1` (stereo not given), the Percent Effect was -2.92%.

On to `CCSc1ccc(C(=O)Nc2c(C)nn(C(C)C)c2C)cn1`, for which the Percent Effect was -9.54%.

Regarding `N#CC1(C(=O)N2CCN(Cc3cscn3)CC2)CCCC1`, the Percent Effect was -4.16%.

Consider `CN(C)C(CNC(=O)c1cc2c([nH]c1=O)CCCC2=O)c1ccsc1` (stereo not given), for which the Percent Effect is -5.23%.

Take `Cn1nccc1C1CCN(CC(O)c2cccc(F)c2)CC1` (stereo not given): the Percent Effect was -3.15%.

With `CC(C)N1CCC(Cc2cnc(-c3cccc(C(=O)O)c3)cn2)C1` (stereo not given), the Percent Effect is -3.78%.

`Cc1cn2c(n1)CCC(NC(=O)CCn1cncn1)C2` (stereo not given): the Percent Effect is -8.14%.

As for `Cc1nc(CN(Cc2cccs2)C2CCS(=O)(=O)C2)oc1C` (stereo not given), the Percent Effect is -3.68%.

For `c1csc(-c2nc(CN3CCOC(Cn4cccn4)C3)co2)c1` (stereo not given), the Percent Effect is -4.59%.

Consider `CC1N(CC2CC2)C(=O)COC12CCN(Cc1nccs1)CC2` (stereo not given), for which the Percent Effect is -2.73%.

As to `Cc1nn(CC(=O)N2CCN(c3ccccc3F)CC2)c(C)c1Cl`, the Percent Effect was found to be 0.317%.

As for `c1nc2c(c(C3CC3)n1)CCN(CC1CCOC1)CC2` (stereo not given), the Percent Effect is -4.07%.

With `Cc1nc(CN2CCCC(NCCOc3ccccc3)C2)no1` (stereo not given), the Percent Effect was -2.53%.

As for `COc1c(C2CCCN2C(=O)c2cc(Cl)c[nH]2)c(C)nn1C` (stereo not given), the Percent Effect was -5.79%.

As to `Cc1cc(C)c2cc(CNCc3ccccc3)c3nn(C)c(=O)n3c2c1`, the Percent Effect is -8.18%.

For the molecule `CC(O)CN(CC(=O)NC(=O)NC1CC1)c1ccccc1` (stereo not given), the Percent Effect is -7.41%.

For the molecule `Cc1cc(C)c2nc(CN3CCCC(c4cc[nH]n4)C3)cc(O)c2c1` (stereo not given), the Percent Effect was -1.83%.

For `CCOc1ncccc1NC(=O)c1cc(C)c(C)s1`, the Percent Effect is -7.94%.

Regarding `CN(C)CC(=O)N1Cc2nc(C(=O)NCc3ccncc3)oc2C1`, the Percent Effect is -0.101%.

`CCn1cnnc1CNC(=O)CCC(=O)c1ccc2c(c1)OCCO2`: the Percent Effect was -8.9%.

With `CC(Oc1ccccc1C(F)(F)F)C(=O)NS(=O)(=O)C(C)C` (stereo not given), the Percent Effect was determined as 7.54%.

For `Cn1c(C2CC2)nc2c1CCN(CC(=O)Nc1nncs1)C2`, the Percent Effect is -2.25%.

On to `N#Cc1ncn(CCC(=O)Nc2ccc(Cl)cc2F)n1`, for which the Percent Effect worked out at 1.65%.

In the case of `Cc1cn2c(n1)CCC(NC(=O)c1nc(C)ncc1Cl)C2` (stereo not given), the Percent Effect is -5.44%.

Consider `CN(C)c1ncc(CN2CCOC(C(=O)Nc3ccccc3)C2)cn1` (stereo not given), for which the Percent Effect is -0.531%.

For the molecule `CC(=O)Nc1cc(C(=O)N2CCOCC2c2ccc(C)o2)ccc1F` (stereo not given), the Percent Effect is -3.55%.

On to `Cc1cnccc1CN1C[C@@H](O)[C@H](Oc2ccccc2)C1`, for which the Percent Effect turned out to be 4.34%.

With `CC1=N[C@@]2(CC[C@@H]3CN(S(=O)(=O)N(C)C)C[C@@H]32)C(=O)N1CC(C)C`, the Percent Effect worked out at 1.29%.

For the molecule `CCCS(=O)(=O)N1CCN(c2cc(-n3nc(C)cc3C)nc(C)n2)CC1`, the Percent Effect is -2.23%.

As for `O=C(O)c1nnn(Cc2cccc(C(F)(F)F)c2)c1-c1cccnc1`, the Percent Effect amounted to 2.36%.

`CC(C)(N)CN1CCC(c2nnc(CN3CCCC3)n2C2CC2)CC1`: the Percent Effect is -7.06%.

Regarding `Cc1cccc(CNC(=O)CNc2cc(CO)ccc2Cl)c1`, the Percent Effect is -6.11%.

As to `COCC1CC2(CCN(Cc3cnn(C)c3)CC2)CN1c1ncccn1` (stereo not given), the Percent Effect is -2.97%.

The target of the next assay is T1, Ubiquitin-activating enzyme e1, putative (Leishmania donovani (strain BPK282A1)) (UniProt E9BSI1).
T1 sequence (whole entry): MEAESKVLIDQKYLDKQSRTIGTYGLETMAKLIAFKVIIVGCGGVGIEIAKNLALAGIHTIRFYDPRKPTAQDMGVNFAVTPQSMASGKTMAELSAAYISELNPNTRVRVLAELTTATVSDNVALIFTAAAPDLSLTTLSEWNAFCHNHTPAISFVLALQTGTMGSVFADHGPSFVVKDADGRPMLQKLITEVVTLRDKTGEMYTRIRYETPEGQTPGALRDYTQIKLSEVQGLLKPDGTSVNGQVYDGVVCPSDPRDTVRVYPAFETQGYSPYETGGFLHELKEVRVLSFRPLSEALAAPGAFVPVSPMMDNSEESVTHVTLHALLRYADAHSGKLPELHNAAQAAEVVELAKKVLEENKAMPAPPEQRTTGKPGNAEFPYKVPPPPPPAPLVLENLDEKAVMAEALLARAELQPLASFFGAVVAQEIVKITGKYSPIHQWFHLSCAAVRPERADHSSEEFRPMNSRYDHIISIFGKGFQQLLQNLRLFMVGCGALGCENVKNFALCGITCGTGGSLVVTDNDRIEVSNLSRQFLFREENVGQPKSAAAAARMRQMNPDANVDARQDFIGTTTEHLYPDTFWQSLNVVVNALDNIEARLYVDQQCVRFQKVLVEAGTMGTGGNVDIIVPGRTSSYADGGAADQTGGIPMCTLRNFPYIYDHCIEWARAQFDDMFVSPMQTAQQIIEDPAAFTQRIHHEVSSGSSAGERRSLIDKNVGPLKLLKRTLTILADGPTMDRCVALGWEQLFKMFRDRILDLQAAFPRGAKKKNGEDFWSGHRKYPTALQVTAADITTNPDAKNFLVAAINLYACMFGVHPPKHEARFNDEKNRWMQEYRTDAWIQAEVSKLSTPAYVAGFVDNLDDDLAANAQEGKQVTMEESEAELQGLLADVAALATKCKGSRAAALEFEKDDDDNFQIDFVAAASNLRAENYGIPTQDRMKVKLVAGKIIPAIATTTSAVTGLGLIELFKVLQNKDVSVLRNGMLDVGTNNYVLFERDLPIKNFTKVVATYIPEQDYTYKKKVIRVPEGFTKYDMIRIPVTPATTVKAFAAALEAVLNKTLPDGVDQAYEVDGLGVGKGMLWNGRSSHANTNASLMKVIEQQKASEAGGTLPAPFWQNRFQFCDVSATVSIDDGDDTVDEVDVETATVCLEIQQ
Briefly: Leishmania donovani Ubiquitin Activating Enzyme (LdE1). Conditions: 30 µM. The assay is classed as functional. Set-up: scale not given: direction of the effect not stated beside the values.
Consider `Cc1ccccc1CNC(=O)CN1CCN(Cc2nccn2C)CC1`, for which the Percent Effect came out at 21.6%.

For `CCC(=O)N1CCC2(CC1)c1nc[nH]c1CCN2S(C)(=O)=O`, the Percent Effect turned out to be 12.5%.

Regarding `Cc1cc(C)n(-c2cncc(NCCNC(=O)CC3CCCC3)n2)n1`, the Percent Effect stood at 5.41%.

With `Cn1ccnc1CNC(=O)N(CCCO)C1CCCc2ccccc21` (stereo not given), the Percent Effect was 5.26%.

Take `Cc1cccc(CCC(=O)N2CCOCC2c2c(C)n[nH]c2C)c1` (stereo not given): the Percent Effect was -5.48%.

In the case of `COc1ccc(CC(=O)N2CCCCC2Cn2cccn2)cc1OC` (stereo not given), the Percent Effect stood at 7.89%.

On to `O=C(c1ccc[nH]1)N1CCC2(CC1)C(=O)Nc1ccccc12`, for which the Percent Effect was found to be 16.2%.

With `Cc1ccc(CN2CCCC3(COCCN(Cc4c[nH]nn4)C3)C2)o1` (stereo not given), the Percent Effect worked out at 2.67%.

As to `CCSc1ccc(C(=O)Nc2c(C)nn(C(C)C)c2C)cn1`, the Percent Effect was -2.74%.

For `N#CC1(C(=O)N2CCN(Cc3cscn3)CC2)CCCC1`, the Percent Effect turned out to be 10.1%.

Consider `CN(C)C(CNC(=O)c1cc2c([nH]c1=O)CCCC2=O)c1ccsc1` (stereo not given), for which the Percent Effect worked out at 16.2%.

As to `Cn1nccc1C1CCN(CC(O)c2cccc(F)c2)CC1` (stereo not given), the Percent Effect was determined as 5.06%.

As to `CC(C)N1CCC(Cc2cnc(-c3cccc(C(=O)O)c3)cn2)C1` (stereo not given), the Percent Effect was 1.35%.

For `Cc1cn2c(n1)CCC(NC(=O)CCn1cncn1)C2` (stereo not given), the Percent Effect was 5.26%.

Turning to `Cc1nc(CN(Cc2cccs2)C2CCS(=O)(=O)C2)oc1C` (stereo not given), the Percent Effect was determined as 15.8%.

Regarding `c1csc(-c2nc(CN3CCOC(Cn4cccn4)C3)co2)c1` (stereo not given), the Percent Effect was 18.9%.

Consider `CC1N(CC2CC2)C(=O)COC12CCN(Cc1nccs1)CC2` (stereo not given), for which the Percent Effect was 11%.

For `Cc1nn(CC(=O)N2CCN(c3ccccc3F)CC2)c(C)c1Cl`, the Percent Effect amounted to 15.6%.

Turning to `c1nc2c(c(C3CC3)n1)CCN(CC1CCOC1)CC2` (stereo not given), the Percent Effect was 8.11%.

As for `Cc1nc(CN2CCCC(NCCOc3ccccc3)C2)no1` (stereo not given), the Percent Effect is 2.53%.

Take `COc1c(C2CCCN2C(=O)c2cc(Cl)c[nH]2)c(C)nn1C` (stereo not given): the Percent Effect was 5.41%.

Consider `Cc1cc(C)c2cc(CNCc3ccccc3)c3nn(C)c(=O)n3c2c1`, for which the Percent Effect stood at 9.46%.

Consider `CC(O)CN(CC(=O)NC(=O)NC1CC1)c1ccccc1` (stereo not given), for which the Percent Effect amounted to 15.6%.

On to `Cc1cc(C)c2nc(CN3CCCC(c4cc[nH]n4)C3)cc(O)c2c1` (stereo not given), for which the Percent Effect is 0%.

`CCOc1ncccc1NC(=O)c1cc(C)c(C)s1`: the Percent Effect was determined as 1.39%.

Take `CN(C)CC(=O)N1Cc2nc(C(=O)NCc3ccncc3)oc2C1`: the Percent Effect came to 13.3%.

Regarding `CCn1cnnc1CNC(=O)CCC(=O)c1ccc2c(c1)OCCO2`, the Percent Effect came out at 16.2%.

Regarding `CC(Oc1ccccc1C(F)(F)F)C(=O)NS(=O)(=O)C(C)C` (stereo not given), the Percent Effect came to 0%.

As for `Cn1c(C2CC2)nc2c1CCN(CC(=O)Nc1nncs1)C2`, the Percent Effect was -2.6%.

For the molecule `N#Cc1ncn(CCC(=O)Nc2ccc(Cl)cc2F)n1`, the Percent Effect stood at 8.22%.

For the molecule `Cc1cn2c(n1)CCC(NC(=O)c1nc(C)ncc1Cl)C2` (stereo not given), the Percent Effect worked out at 7.79%.

On to `CN(C)c1ncc(CN2CCOC(C(=O)Nc3ccccc3)C2)cn1` (stereo not given), for which the Percent Effect stood at 16%.

`CC(=O)Nc1cc(C(=O)N2CCOCC2c2ccc(C)o2)ccc1F` (stereo not given): the Percent Effect was 2.67%.

As to `Cc1cnccc1CN1C[C@@H](O)[C@H](Oc2ccccc2)C1`, the Percent Effect is -4.05%.

Consider `CC1=N[C@@]2(CC[C@@H]3CN(S(=O)(=O)N(C)C)C[C@@H]32)C(=O)N1CC(C)C`, for which the Percent Effect was determined as 8.11%.

With `CCCS(=O)(=O)N1CCN(c2cc(-n3nc(C)cc3C)nc(C)n2)CC1`, the Percent Effect is 0%.

In the case of `O=C(O)c1nnn(Cc2cccc(C(F)(F)F)c2)c1-c1cccnc1`, the Percent Effect came to 6.67%.

For `CC(C)(N)CN1CCC(c2nnc(CN3CCCC3)n2C2CC2)CC1`, the Percent Effect is 8%.

For `Cc1cccc(CNC(=O)CNc2cc(CO)ccc2Cl)c1`, the Percent Effect was determined as 2.63%.

With `COCC1CC2(CCN(Cc3cnn(C)c3)CC2)CN1c1ncccn1` (stereo not given), the Percent Effect turned out to be 13%.

The record behind these values is ChEMBL document CHEMBL3988442, “University of Dundee, Small-Polar-MMV Screening Library” (2021).
